Results published in PubChem BioAssay (NCI).
Where “and” joins values, the source holds several entries; their conditions need not be identical. Equal entries are not always repeated. About 79,000 compounds went through this panel and 15% of them were active in at least one assay; those are over-represented in the sample as a whole. Values without a mark were called inactive. Calls of active or inactive are those of the source. Rule as the data show it: active = growth inhibition above about 70%; inactive = the rest.

Legend:
[1] = NCI Yeast Anticancer Drug Screen. Data for the rad50 strain (AID 155);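 also: 0% = growth of vehicle-only cultures of the same strain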; settings: S. cerevisiae rad50 strain growth inhibition, hits give high values; at 50.0 µM unless noted
Outline: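 Cells are treated with compound, grown, and their growth is then scored against vehicle-only cultures of the same repair-deficient yeast strain.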

[2] = NCI Yeast Anticancer Drug Screen. Data for the mec2-1 strain (AID 157); settings: S. cerevisiae mec2-1 strain, hits give high values; at 50.0 µM unless noted
Outline: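 Readout is yeast growth inhibition, normalised to vehicle-treated controls, in the mec2-1 strain exposed to compound.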

[3] = NCI Yeast Anticancer Drug Screen. Data for the sgs1 mgt1 strain (AID 161);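 also: 0% = growth of cultures given vehicle only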; settings: S. cerevisiae sgs1 mgt1 strain, hits give high values; at 50.0 µM unless noted
Outline: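 This yeast growth screen uses a strain with defined DNA-repair lesions; compound-treated growth is compared with vehicle-treated growth.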

[4] = NCI Yeast Anticancer Drug Screen. Data for the cln2 rad14 strain (AID 165);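 also: 0% = growth equal to vehicle treated cultures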; settings: S. cerevisiae cln2 rad14 strain, hits give high values; at 50.0 µM unless noted
Outline: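 Relative to vehicle controls, growth inhibition of compound-treated cln2 rad14 yeast was recorded.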

[5] = NCI Yeast Anticancer Drug Screen. Data for the bub3 strain (AID 167); settings: S. cerevisiae bub3 mutant strain, hits give high values; at 50.0 µM unless noted
Outline: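 Part of a panel of yeast mutants defective in DNA damage repair or cell cycle regulation. Each strain is grown with compound, and inhibition is calculated relative to solvent-treated cultures.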

[6] = NCI Yeast Anticancer Drug Screen. Data for the mlh1 rad18 strain (AID 175); settings: S. cerevisiae mlh1 rad18 strain growth inhibition, hits give high values; at 50.0 µM unless noted
Outline: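 Test agents were incubated with a yeast strain of defined genotype (DNA damage repair defect). Inhibition of growth was derived by comparison with vehicle-exposed cultures.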

Row | Compound | growth inhibition [1] | growth inhibition [2] | growth inhibition [3] | growth inhibition [4] | growth inhibition [5] | growth inhibition [6]
1 | CCCCC(CC)CCC(C)O (configuration not stated) | -6.75% | -4.75% | 25.6% | -40.4% | -16.8% | -14.7%
2 | ClCCOC1CCCCO1 (configuration not stated) | -19% | -15.2% | -13.6% | 6.2% | -5.4% | -5.15%
3 | O=C1c2ccccc2C(=O)c2c3c(cc(NCCNCCO)c21)N(CCO)CCN3 | 29.4% | 18.4% | 33.8% | 10.3% | 34.8% | 29.1%
4 | c1ccc(-n2ncnn2)cc1 | -6.5% | -11.3% | -8.55% | -41.1% | 24.4% | -1.75%
5 | CCc1ccc(NS(=O)(=O)c2ccc(OC)cc2)cc1 | 37.9% | 63.5% | 80.2% (active) | 25.9% | 43.4% | 75.7% (active)
6 | Clc1ccc(C(=Nc2ccccc2)C(Nc2ccccc2)c2ccc(Cl)cc2)cc1 (configuration not stated) | 4.75% | -5.15% | 17.8% | 8.75% | 3.8% | 19.4%
7 | CC(=O)c1ccccc1OB(F)F | 10.2% | -11.2% | 8.8% | -4.45% | 1.05% | -11.9%
8 | COc1ccc(/C=N/N2CN(C(C)C(=O)O)B(NCCC(C)C)N=C2N)cc1OC (configuration not stated) | -0.5% | -10.3% | 20.9% | 6.3% | 29.2% | -4.1%
9 | N#CC1C(=O)C(=O)N(c2ccccc2)C1=O (configuration not stated) | -6.1% | -6.85% | -24.7% | 3.15% | -1.85% | -6.25%
10 | CCOc1ccccc1Nc1ccc(N)cc1S(=O)(=O)O | 9.45% | 0.85% | -31.5% | -6.2% | 1.35% | -8.05%
11 | COc1ccc(/C(C)=N/NC(=O)c2ccncc2)cc1OC | -9.6% | -9.9% | -18.6% | -12.7% | -40% | -4.2%
12 | Nc1nc(N)c(CCCCc2ccccc2)c(Cc2ccccc2)n1 | -10.2% | -10.5% | -2% | -40% | 3.7% | -7.4%
13 | COC(=O)C1CCC(=O)N1Cc1cccs1 (configuration not stated) | -22.9% | -1.7% | -11.1% | 22.1% | 3.55% | -13.2%
14 | C=CCOC(=O)NC(CC(C)C)C(=O)NCC(N)=O (configuration not stated) | -10.4% | 1.9% | -4.3% | -10.9% | -45.5% | -28%
15 | O=S(=O)(Nc1cccc(O)c1)c1ccccc1 | 6% | -12.1% | 6.8% | 14.7% | 3% | 13.2%
16 | N#CC1=C(NC(N)=O)CCCC1 | -0.7% | 36.7% | 10.7% | 35.3% | 10.1% | 5.45%
17 | c1ccc(-c2nc3ccccc3s2)cc1 | 25.2% and 18.6% | -22.4% and -0.5% | 24.1% and -17.9% | 23.8% and -20.2% | 8.55% and -4.35% | 40.4% and 2.6%
18 | S=c1[nH]nc2scnn12 | -2.85% | 3.55% | 4.25% | -45.5% | 7.4% | -9.3%
19 | O=C(Cl)C(=O)c1c[nH]c2ccccc12 | 6.2% | -1.95% | -3% | 1.65% | -33.6% | -12.5%
20 | Cn1c2c(c(=O)c3ccccc31)CC(O)C(C)(C)O2 (configuration not stated) | -23.6% | -35.7% | -6.4% | 6% | 3.35% | -2.65%
21 | CC(N)(CC(O)(C(F)(F)Cl)C(F)(F)Cl)C(=O)O (configuration not stated) | -48.1% | -37.7% | -33.4% | -9.25% | -13.7% | -28.8%

Row | Compound | growth inhibition [1] | growth inhibition [2] | growth inhibition [3] | growth inhibition [4] | growth inhibition [5] | growth inhibition [6]
22 | O=C(NCCCl)c1ccc(Cl)c(Cl)c1 | 2.8% | 0.25% | 4.95% | -20.9% | 12.8% | 3.7%
23 | Cc1ccc(S(=O)(=O)CBr)cc1 | 5.35% | 14% | 6.9% | 3.3% | 4.6% | 5.2%
24 | CCOC(=O)/N=N/C(C)(C)OC(C)=O | -10.5% | 9.25% | -8.1% | -39.7% | -20.4% | -21.1%
25 | CC(=O)NNc1nc(C)c(C(=O)/C=C/c2ccc(NC(C)=O)cc2)s1 | 21.9% | 16.1% | 0.3% | 9.15% | 22.2% | 31.5%
26 | O=C(CC1=Nc2nnc(-c3nnc4n3C(=O)C(CC(=O)c3cccnc3)=N4)n2C1=O)c1cccnc1 | -5% | -8.55% | -1.35% | -19.2% | -6.35% | -12.7%
27 | CCCC(C)C(=O)OC(CC)CC (configuration not stated) | 31.4% | 1.55% | 13.1% | -18.2% | 5.65% | 11.4%
28 | CC(C)CC(C)COC(=O)c1c(Cl)c(Cl)c(Cl)c(Cl)c1C(=O)O (configuration not stated) | 66.6% | 62.6% | 77.9% (active) | 63.4% | 72.8% (active) | 77.3% (active)
29 | CCN1CCC(O)C1 (configuration not stated) | 18.6% | -0.1% | 19.2% | 14.2% | 26% | 30.9%
30 | CC1(C)C2CC(O)C1CCC2=O (configuration not stated) | -4.15% | -16.2% | -33.8% | 6% | -21% | -35.5%
31 | CC1(C)OCC(C2OC3OC(C)(C)OC3C2N)O1 (configuration not stated) | 10.8% | 10.7% | 11.1% | -2.95% | 21.8% | 5.4%
32 | COc1ccc(N=Nc2nc(N)c(C(N)=O)[nH]2)cc1 | -8.65% | -7.55% | -4.75% | -28.5% | 5.7% | -16.6%
33 | OCC(O)Cc1ccccc1 (configuration not stated) | -7% | -12.8% | 3.2% | -13.1% | -1.8% | 5.05%
34 | O=[N+]([O-])c1ccc[nH]c1=S | -5.15% | -15.8% | -20.4% | -7.35% | 23% | -35.6%
35 | CC12CCC(=O)C=C1CCCC2=O (configuration not stated) | -7.6% | -12.3% | -11.6% | -14.7% | -7.75% | -3.4%
36 | CC(=O)NC(CCC(=O)O)C(=O)O (configuration not stated) | -0.55% | -14.9% | -7.15% | -6.2% | -20.1% | -1.6%
37 | Cn1c2cccc3nnc4cccc(c4c32)n1C | -37.1% | -9.3% | -4.9% | 4.2% | -6.65% | -11.8%
38 | CCN(CCO)c1cccc(C)c1 | -12.2% | -19.1% | -12.5% | 1.6% | -17.4% | -7.2%
39 | Cc1ccc(OCc2ccc([N+](=O)[O-])cc2)cc1 | 1.8% | -12.2% | -12.6% | 13.9% | -16.4% | -16.8%
40 | CC(=O)N(C(=O)CC(=O)NNCc1ccccc1Cl)c1ccc(Cl)cc1 | -11.4% | -14.2% | -19.6% | -11.4% | -17% | 6.3%
41 | O=C1OC2(CCCCC2)OC1c1ccccc1 (configuration not stated) | 23.4% | 4.2% | 11.9% | 10.5% | 16.2% | 33.5%
42 | NC(=O)N/N=C(\C(=O)C(=O)Nc1ccc(Cl)c(C(F)(F)F)c1)c1nc2ccc(C(=O)c3ccccc3)cc2[nH]c1=O | 25.4% | -1.3% | 38.8% | -37% | -3.35% | 25.1%
